Screening data from PubChem BioAssay.
B2AR arrestin: qHTS assay of beta-arrestin-biased ligands of beta2-adrenergic receptor; Potency, µM (highest dose often 46.1 µM), for inactives: at the highest dose activation, most hits filed as activators; beta-arrestin recruitment to beta2AR, cell-based reporter; hit rate 0.02% among 330,000; Beta-2 adrenergic receptor (Homo sapiens), P07550;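 further: potency means the concentration at half of the fitted maximal effect; 0% = DMSO controls and full agonism = EC100 isoproterenol or metaproterenol; nearly all actives have a fitted effect of over 65% in size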
Target sequence (P07550 whole entry, looked up): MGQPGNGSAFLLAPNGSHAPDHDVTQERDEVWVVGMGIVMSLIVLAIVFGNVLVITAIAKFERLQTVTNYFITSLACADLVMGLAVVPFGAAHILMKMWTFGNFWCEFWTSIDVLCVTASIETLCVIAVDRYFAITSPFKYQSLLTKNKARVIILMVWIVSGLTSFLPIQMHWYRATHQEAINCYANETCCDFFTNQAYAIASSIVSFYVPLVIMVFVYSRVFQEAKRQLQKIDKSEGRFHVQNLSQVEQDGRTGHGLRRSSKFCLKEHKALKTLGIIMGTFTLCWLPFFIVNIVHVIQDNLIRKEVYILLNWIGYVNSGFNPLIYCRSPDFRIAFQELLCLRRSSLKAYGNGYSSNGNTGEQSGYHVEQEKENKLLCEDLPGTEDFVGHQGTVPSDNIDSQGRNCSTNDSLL
Gal4-VP16 FLuc: VP16 counterscreen qHTS for inhibitors of ROR gamma transcriptional activity; Drosophila S2 Gal4-VP16 UAS-luciferase, luminescence, 20 h; Potency, µM (highest dose often 53.6 µM), for the others: top-dose activity, negative = inhibition, hits mostly inhibitors; hit rate 3.5% among 310,000;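 further: Gal4-VP16 expression switched on by copper sulfate through the metallothionein promoter; potency means the concentration at half of the fitted maximal effect; nearly all actives have a fitted effect of over 50% in size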
RORg inh: qHTS for inhibitors of ROR gamma transcriptional activity; hit rate 5.4% among 310,000; Drosophila S2 Gal4-RORgamma UAS-luciferase reporter, 20 h; AID 2551, 2010; Potency, µM (top dose mostly 53.6 µM), inactives show top-dose activity change, negative = inhibition, most hits filed as inhibitors; Nuclear receptor ROR-gamma (Mus musculus), P51450; further: potency means the concentration at half of the fitted maximal effect; nearly all actives have a fitted effect of over 60% in size
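A Gal4/UAS one-hybrid system in insect cells: metallothionein-promoter Gal4–ROR gamma fusion plus Photinus luciferase reporter. Copper sulfate 700 uM final, 20 hr ambient incubation, luminescent detection after 10 min with reagent.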
ELG1 DNA repair: qHTS screen for small molecules that inhibit ELG1-dependent DNA repair in human embryonic kidney (HEK293T) cells expressing luciferase-tagged ELG1; HEK293T ELG1-luciferase reporter, luminescence, 16 h; DNA damage induced by 5-fluorouridine; Potency, µM (top dose mostly 46.1 µM), for inactives: at the highest dose activity change, negative = inhibition, most hits filed as inhibitors; hit rate 2.3% among 330,000; AID 504467, 2011; further: potency means the concentration at half of the fitted maximal effect; nearly all actives have a fitted effect of over 55% in size
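In this reporter screen, reduction of luminescence relative to DMSO vehicle indicated activity. Compounds and 5-fluorouridine were added together to 2,000 cells per well, incubated for 16 hr at 37 °C, then developed with ONE-Glo.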
TSHR antag: Antagonists of the Thyroid Stimulating Hormone Receptor: HTS campaign; activity change, negative = inhibition, % at 11.5 µM; Thyrotropin receptor (Homo sapiens), P16473; TSHR-expressing cells, TSH-stimulated cAMP HTRF, 2 h; stronger effect = lower value; hit rate 0.2% among 330,000;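 active means activity change below a set negative limit, meaning inhibition stronger than a set level, cut at about -70% in these data; inconclusive means activity change between two set negative limits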
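Read-out is FRET at 665 nm (cryptate excitation 337 nm) from a cryptate-tagged anti-cAMP antibody, competed by cell cAMP against cAMP-d2. Compounds are tested on freshly harvested TSHR cells challenged with 4nM TSH (EC80) for 2 hours at 37 deg C.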
Starred values were filed as active, the others as inactive; ? = inconclusive; · = not tested or not shown; [ ] = remark or other dose. Shown are actives, neighbours in structure and some others; about 7.5% of the full set was active somewhere. Unless noted, the call rests on the fitted dose curve; in most records, active means well fitted curve in the direction sought with a large enough effect; inconclusive means small, poorly fitted or top-dose-only effect, or another doubt; inactive means no such curve, though single readings can be large; an effect the other way counts as inactive or inconclusive. Unless noted, on the % scale 0 is the no-effect control and ±100 the full control effect.

SMILES	B2AR arrestin	Gal4-VP16 FLuc	RORg inh	ELG1 DNA repair	TSHR antag
COc1ccc(NC(=O)N(Cc2cc3ccc(OC)cc3[nH]c2=O)CC2CCCO2)cc1 (centres undefined)	-1.0%	1.0%	-11.1%	10.3µM*	4.0
CCOC(=O)N/N=C\c1ccc(C)s1	-1.3%	?	18.2%	?	29.1
O=C(Cc1ccccc1)NC(=S)Nc1ccc2oc(-c3ccccc3F)nc2c1	0.1%	?	3.98µM*	?	16.5
Oc1cc(-c2ccncc2)cc2cccnc12	6.3%	·	·	16.4µM*	1.4
Cc1c(C(=O)Nc2cc(S(=O)(=O)N3CCOCC3)ccc2N2CCOCC2)oc2ccccc12	0.3%	-2.5%	13.0%	16.4µM*	4.5
COc1cc(C(F)(F)F)nc(-c2ccccn2)n1	-0.1%	1.1%	-32.0%	26.3%	9.7
Cc1ccc(C(=O)OCC(=O)NCc2ccco2)cc1	-0.3%	-2.4%	0.0%	13.2%	0.0
COC(=O)[C@H](CCSC)NC(=O)Nc1ccc(S(N)(=O)=O)cc1	0.4%	-5.1%	-15.9%	6.5%	7.6
Oc1cc2ccccc2cc1-c1n[nH]c(=S)n1Cc1ccco1	6.1%	-3.9%	12.6µM*	-6.6%	-10.7
Cc1cc(C)c(NC(=O)COC(=O)COc2ccc3c(C)cc(=O)oc3c2)c(Cl)c1	-0.9%	·	·	17.7%	3.0
CC1CCC(NS(=O)(=O)c2ccc(N3CCCC3=O)cc2)CC1 (centres undefined)	0.2%	?	32.5%	?	-9.2
CCOc1cccc(-c2c(C(=O)N/N=C/c3sccc3C)nnn2-c2nonc2N)c1	0.4%	4.47µM*	5.62µM*	?	-11.5
C=CCS/C(N)=N\N=C\c1c(O)ccc2ccccc12	0.6%	3.16µM*	0.501µM*	?	-10.9
O=S(=O)(NNc1ccc(Cl)nn1)c1ccc(F)cc1	3.1%	?	14.1µM*	8.7%	13.8
O=C(COC(=O)/C=C/c1ccc([N+](=O)[O-])cc1)NC1CCCCC1	0.0%	·	·	17.3%	25.0
O=C1/C(=C/c2ccc([N+](=O)[O-])cc2)CCC1C1CCCC1 (centres undefined)	-0.8%	-0.8%	3.0%	?	-7.0
CC(=O)O[C@H]1Cc2ccccc2N(C(N)=O)c2ccccc21	·	-7.5%	1.2%	·	-13.0
Cc1cc(C)nc(SCc2ccc(C(=O)N/N=C/c3ccccn3)cc2)n1	0.3%	14.1µM*	7.08µM*	?	21.4
CCCC[C@]12Cc3cc(C#N)ccc3C(O1)c1c(cc(C)n(Cc3ccccc3)c1=O)O2	0.5%[9.22 µM]	-5.9%[10 µM]	-8.2%[10 µM]	·	·
O=C1CCCC(O)=C1N=Nc1cccc(C(=O)O)c1	0.0%	6.0%	-22.0%	?	3.8
CO[C@@H]1COC(=O)[C@H](CCSC)NC(=O)C/C=C\[C@@H](C)COC(=O)[C@@H]2CCCN2C(=O)C/C=C\[C@H]1C	·	-6.1%[10 µM]	-8.7%[10 µM]	·	·
CCn1c(SCC(=O)N/N=C/C=C\c2ccco2)nc2ccccc21	?	?	?	8.2%	-2.6
CCCCCCCCCCCCCCC(C(=O)OC)C(O)(CC(=O)OC)C(=O)OC (centres undefined)	·	-4.8%	-29.5%	·	·
Cc1ccc(NC(=S)NNC(C)(C)C)cc1	8.91µM*	0.251µM*	?	-2.8%	-0.1
O=C(NC1CC1)c1scc2c1OCCO2	8.0%	-0.5%	2.0%	16.4µM*	-4.4
COc1ccccc1C(=O)NCC(=O)N/N=C/c1cc(Br)ccc1OCc1ccccc1	0.5%	-8.8%	19.8%	7.31µM*	36.3
COc1ccc(-c2cc3ncc(-c4ccccc4)c(N)n3n2)cc1	-0.3%	7.94µM*	?	?	12.3
CN(C)c1ccc(-c2nc(Nc3ccncc3)c3ccccc3n2)cc1	·	15.8µM*	?	·	·
COCCN=c1scc(-c2cccs2)n1/N=C(\C)c1ccco1	-0.9%	?	?	?	-20.9
O=C(/C=C/c1ccc(S(=O)(=O)N2CCOCC2)cc1)Nc1ccc(F)c(F)c1F	3.7%	·	·	20.6µM*	-20.9
